Source: PubChem BioAssay AID488835 (Broad Institute, 2010)
About 140 (10%) of roughly 1,400 compounds were called active.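 The calls were made as follows: active = Half-maximal inhibitory dose from the fit at or below ten times the top valid tested dose; inconclusive = Invalid fit, or flat curve showing 30 to 70% inhibition; inactive = the rest.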 Only a sample is shown. Entries with a potency or affinity are not part of this list.

Molecular target: Lysine-specific demethylase 4C (Homo sapiens) (UniProt Q9H3R0)
Sequence (Q9H3R0 1-420 limits assumed): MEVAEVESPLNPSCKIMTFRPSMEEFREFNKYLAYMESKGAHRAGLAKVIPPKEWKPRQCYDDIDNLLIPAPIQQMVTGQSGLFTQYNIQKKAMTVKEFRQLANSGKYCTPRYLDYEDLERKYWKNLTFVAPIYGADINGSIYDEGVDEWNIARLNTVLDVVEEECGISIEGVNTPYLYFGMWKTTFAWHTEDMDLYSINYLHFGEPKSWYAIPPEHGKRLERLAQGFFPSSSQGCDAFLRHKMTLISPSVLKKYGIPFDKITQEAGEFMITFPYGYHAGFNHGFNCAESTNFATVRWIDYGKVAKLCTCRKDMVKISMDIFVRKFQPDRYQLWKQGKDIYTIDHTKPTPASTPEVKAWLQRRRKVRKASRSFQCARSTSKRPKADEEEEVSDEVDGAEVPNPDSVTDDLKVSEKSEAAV
Assay: GASC-1 (JMJD2C) histone demethylase inhibitors, dose response, biochemical, DELFIA europium, cherry-picked samples (AID 488835);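 also: signal is the H3K9me2 demethylation product detected by a dimethyl-specific antibody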
Details: GST-JMJD2C(1-420), H3K9me3 demethylation; series mostly up to 6 µM; activity change, negative = inhibition: at the top concentration

Activity change, negative = inhibition, inactive:
COc1ccccc1/C=C/C(=O)Nc1ccc(N2CCOCC2)cc1 4.57%
Cc1cc(C)c2cc(C#N)c(SCC(=O)Nc3ccc4c(c3)OCO4)nc2c1 5.59%
O=C(/C=C\Nc1ccc(Cl)cn1)c1ccc(Br)cc1 -7.96%
CCCNC1=C(N(C(C)=O)c2cccc(F)c2)C(=O)c2ccccc2C1=O 3.34%
C#CCOCCOCCOCCNc1nc(N2CCOCC2)nc(N2CCN(C(=O)[C@H](CCCN=C(N)N)n3cc(C(N)[C@@H](C)CC)nn3)CC2)n1 (some centres undefined) 5.28%
C#CCOCCOCCOCCNc1nc(N2CCN(C(=O)[C@H](CCCN=C(N)N)n3cc(C(N)[C@H](C)CC)nn3)CC2)nc(N2CCN(C(=O)[C@H](CC(N)=O)n3cc(C(N)[C@@H](C)CC)nn3)CC2)n1 (some centres undefined) -2.68%
C#CCOCCOCCOCCNc1nc(N2CCN(C(=O)[C@H](CCC(=O)O)n3cc(CN)nn3)CC2)nc(N2CCN(C(=O)[C@H](CCCN=C(N)N)n3cc(C(N)[C@@H](C)CC)nn3)CC2)n1 (some centres undefined) 76.7%
C#CCOCCOCCOCCNc1nc(N2CCN(C(=O)[C@H](CCCN=C(N)N)n3cc(C(N)[C@@H](C)CC)nn3)CC2)nc(N2CCN(C(=O)[C@H](CCC(=O)O)n3cc([C@@H](N)[C@H](C)CC)nn3)CC2)n1 (some centres undefined) 4.63%
Oc1cc2ccccc2cc1-c1nnc2n1-c1ccccc1SC2 -2.47%
CC(=O)Nc1sc2c(c1CN1CCN(C)CC1)CCCC2 6.9%
COc1ccc(S(=O)(=O)N2CC(O)CC2C(=O)OCc2nc3sc(C)c(C)c3c(=O)[nH]2)cc1 (centres undefined) 1.48%
CC1CCN(C(=O)CSc2nnc(CNC(=O)c3c(F)cccc3F)o2)CC1 6.12%
CNC(=O)c1sccc1-n1cccc1 9.03%
CCOC(=O)C1(C)NC(c2cccs2)C2C(=O)N(c3ccc(OC)cc3)C(=O)C21 (centres undefined) 3.9%
Cc1ccccc1CNc1nnnn1C 5.25%
O=C(N/N=C/c1ccc(O)cc1)c1cncc(Br)c1 4.32%
Oc1ccc(Br)cc1/C=N/Nc1nc(N2CCCCC2)nc(N2CCOCC2)n1 12.4%
CN1CCC[C@H]1CCNC(=O)c1c(-c2ccsc2)sc2ccccc12 0.336%
Cn1c(=O)c2[nH]c(N3CCN(c4cccc(O)c4)CC3)nc2n(C)c1=O 2.66%
CC(OC(=O)CN1C(=O)COc2ccccc21)C(=O)NCc1ccc(F)cc1 (centres undefined) 15.5%
Cc1ccc(C(C)C)c(Oc2nnnn2-c2ccccc2)c1 0.65%
O=C(c1cc2c(s1)CCC2)N1C(=O)c2ccccc2S1(=O)=O 2.58%
O=C(Cn1cncn1)NCc1cc(F)ccc1F 2.09%
C[C@H]1CN([C@@H](C)CO)C(=O)c2cccc(NC(=O)C3CC3)c2O[C@H]1CN(C)Cc1ccncc1 1.11%
C[C@H](CO)N1C[C@H](C)[C@@H](CN(C)CC2CCCCC2)Oc2c(NC(=O)C3CC3)cccc2C1=O 4.66%
C[C@H](CO)N1C[C@H](C)[C@@H](CN(C)S(=O)(=O)c2cccs2)Oc2c(NC(=O)CCC(F)(F)F)cccc2C1=O 1.77%
Cc1ccc(NC(=O)COC(=O)CCc2c[nH]c(=O)[nH]2)cc1 9.31%
COc1cc([N+](=O)[O-])ccc1NC(=O)CSc1nccn1C 9.26%
COc1ccc(OC)c(/C=C2\SC(=S)N(Cc3cccnc3)C2=O)c1 -4.57%
O=C(N1CCN(c2ccccc2)CC1)C12CC3CC(CC(C3)C1)C2 -1.02%
CSc1nsc(SCC(=O)Nc2c(C)n(C)n(-c3ccccc3)c2=O)n1 8.05%
O=C(NNC(=O)c1ccc(SCC2CCCO2)c([N+](=O)[O-])c1)c1ccc(Cl)c([N+](=O)[O-])c1 (centres undefined) -5.03%
CCCCC(=O)NC(NC(=S)N1CCOCC1)C(Cl)(Cl)Cl (centres undefined) 2.74%
O=C(Nc1ccc(-c2nc3ncccc3o2)cc1)c1ccc(Br)o1 -4.66%
CC(C)(C)n1nc2c(c1NC(=O)c1ccc(Br)o1)CS(=O)C2 (centres undefined) 1.7%
COc1ccc(S(=O)(=O)Nc2ccc3c(c2)C(=O)N([C@H](C)CO)C[C@H](C)[C@@H](CN(C)S(=O)(=O)c2c(C)noc2C)O3)cc1 5.79%
COC(=O)CN1C(=O)[C@H]2[C@@H](/C=C/c3ccccc3)N3C(=O)CN(Cc4ccccn4)C(=O)[C@@]3(Cc3ccccc3)[C@H]2C1=O 5.78%
COC(=O)c1ccc(/C=C/c2c(-c3ccc(OC)cc3)sc3ccccc23)cc1 7.35%
COc1ccc2c(C(=O)CN3CCN(c4ccccc4)CC3)c[nH]c2c1 2.4%
Cc1noc(C)c1C(=O)Nc1ccc2ccccc2c1 3.03%
Cc1noc(C)c1NC(=O)N(C)C[C@H]1Oc2ccc(NC(=O)CCC(F)(F)F)cc2C(=O)N([C@H](C)CO)C[C@@H]1C 5.18%
Fc1ccccc1OCCCCn1cncn1 9.01%
CC(C)=CCN1CCN(Cc2cn[nH]c2C2CCCCC2)CC1CCO (centres undefined) -1.15%
O=C(C[C@H]1C/C=C/CC[C@@H](Cc2ccc(F)cc2)C(=O)O[C@@H](c2ccccc2)CNC1=O)NCCO 5.71%
CCOC(=O)C1CCN(S(=O)(=O)c2cc3c4c(c2)C(C)C(=O)N4CCC3)CC1 (centres undefined) 3.58%
COc1ccc(NC(=O)NCCCCc2ccccc2)c(OC)c1 -0.647%
CCn1nc(C(=O)NNC(=O)COc2ccc(OC)cc2)c2ccccc2c1=O -3.03%
O=c1nc(SCc2cccc(C(F)(F)F)c2)nc2ccccn12 -5.39%
Cc1cccc(NC(=S)N(CCN2CCOCC2)Cc2cc3cc4c(cc3[nH]c2=O)OCO4)c1 3.04%
CCCCn1c(=O)[nH]c(=O)c2c1nc(-c1cc(Cl)c(OC)c(OC)c1)n2C 0.72%
CNc1nc2c(c(=O)[nH]c(=O)n2C)n1CCCc1ccccc1 2.23% [at 1.6 µM]
CCOC(=O)Cn1nc(C)c2c1CCCC2=O 1.44%
CCC(NS(=O)(=O)c1cccs1)c1ccc(C)cc1 (centres undefined) 3.29%
O=S1(=O)CCC(N=Nc2c(O)n(Cc3ccccc3)c3ccccc23)C1 (centres undefined) -0.825%
Cc1ccccc1Cn1c2ccccc2c2cn[nH]c(=O)c21 -0.371%
C[C@H](N)c1nnc(SCC(=O)N(C)C)o1 3.49%
COc1ccc(CCNC(=O)CSCc2n[nH]c(=O)[nH]2)cc1OC 5.01%
CCOc1ccccc1Nc1ncnc2ccccc12 6.06%
CCOC(=O)c1csc(N/N=C2\CCc3ccccc32)n1 4.71%
COc1ccc(/C=N/N=C2\CC3CCC2(C)C3(C)C)cc1O (centres undefined) 2.55%
Cc1cc(C)c(NC(=O)CS(=O)CC(=O)Nc2ccc(F)cc2F)c(C)c1 (centres undefined) 0.49% [at 1.6 µM]
Cc1cccc2c1-c1sc(C(=O)Nc3cccc([N+](=O)[O-])c3C)cc1CO2 13.5%
Fc1cccc(F)c1/C=N/N1CCOCC1 -5.24%
COc1cccc(CSc2nnc(C(F)(F)F)n2Cc2ccc(F)cc2)c1 -2.62%
O=C1CCCC2=C1C(c1ccc(OS(=O)(=O)c3ccc(Cl)cc3)cc1)C1=C(CCCC1=O)O2 1.91%
O=C1c2ccc([N+](=O)[O-])cc2C(=O)N1Cc1cccnc1 7.52%
COc1ccc(CCNC(=O)c2ccc(N3CCCCS3(=O)=O)cc2)cc1OC 4.22%
O=C(NCCCN1CCCC1=O)c1cc(-c2cccnc2)nc2ccc(Cl)cc12 1.3%
CCCC(=O)NC(c1cccs1)c1cc(Cl)c2cccnc2c1O (centres undefined) -4.81%
COc1ccc(CN2CCNC(=O)C2CC(=O)NCc2csc(C(C)C)n2)c(OC)c1 (centres undefined) -5.09%
Cc1ccc(C2=[N+]([O-])C(C)(C)CC2)cc1 6.51%
O=C(/C=C/c1cccs1)NC1CCS(=O)(=O)C1 (centres undefined) -6.7%
CCOC(=O)c1c(NC(=O)C2CCCO2)sc2c1CCC2 (centres undefined) 0.617% [at 1.6 µM]
CC(C)(C)NC(=O)C1CCN(C(=O)c2ccc(Br)cc2)CC1 3.64%
CC1=C(C#N)C(Nc2ccc(C)cn2)(C(F)(F)F)C(=O)N1 (centres undefined) 2.37%
Cc1csc(SCC(=O)Nc2ccccc2C)n1 2.73%
Cc1ccccc1C(=O)Nc1ccccc1C(=O)NC1CC1 5.56%
N/C(=N\NC(=O)c1ccc(Cl)cc1)c1cnccn1 -1.36%
CCCc1c(NC(=O)Nc2ccc(F)cc2)cnn1-c1ccccc1 7.81%
CC1CCN(c2ccc3c(c2)S(=O)(=O)c2cccc(C(=O)NC4CC4)c2C3=O)CC1 7.81%
CCOC(=O)CCC(=O)NCc1ccc2c(c1)cc(C)n2C 7.23%
CCN(c1ccc(NC(=O)CCNC(=O)c2ccco2)cc1)C(C)C 7.29%
Cc1c(C2Nc3ccccc3NC3=C2C(=O)CC(C)(C)C3)cnn1C (centres undefined) -10.9%
CCOc1cccc(SCc2noc(C(=O)NC(C)C)c2C(=O)O)c1 2.92%
Cc1sc2ncnc(NCCCO)c2c1C 5.97%
Cc1sc2c(c1C)C(=O)/C(=C\Nc1ccccn1)S(=O)(=O)N2C 8.06%
CCN(C[C@H]1N[C@@](CC)(C(=O)OC)[C@H]2C(=O)N(C)C(=O)[C@@H]12)S(=O)(=O)c1ccc(C(F)(F)F)cc1 5.54%
CCN(C[C@H]1N[C@@](Cc2ccccc2)(C(=O)OC)[C@H]2C(=O)N(Cc3ccccc3)C(=O)[C@@H]12)S(=O)(=O)c1ccccc1 1.11%
Cc1ccc(-n2c3nc(=O)[nH]c(=O)c-3cc3c(C)nn(-c4ccccc4)c32)c(C)c1 2.71%
O=C1CC2C(=O)NCCN2C(=NC(=O)c2ccccc2)N1 (centres undefined) 2.42% [at 1.6 µM]
CCSc1nnc(-c2cccc(S(=O)(=O)N(CC)CC)c2)n1Cc1ccccc1 4.36%
Cc1ccc(-c2csc3nc(C)n(-n4c(C)ccc4C)c(=O)c23)o1 -2.47%
CN(C)CCOc1ccc(-c2c(-c3ccccc3)sc3ccccc23)cc1 1.19% [at 1.6 µM]
COc1ccc(-c2n[nH]c(=S)n2C2CCCCC2)cc1 5.73%
NC(=O)C1CCN(c2nc(-c3ccc4c(c3)OCCO4)cs2)CC1 -1.63%
Cc1nc(-c2ccc(C(=O)N3CCCC3)cc2)cs1 -1.97%
COc1ccc(OC)c(Nc2nc(-c3cccs3)cs2)c1 -4.95%
Fc1ccc(-c2csc(Nc3ccccn3)n2)cc1 -16.8%
OCC1=C[C@@H](O)[C@@H]2C=CO[C@@H](O[C@@H]3O[C@H](CO)[C@@H](O)[C@H](O)[C@H]3O)[C@H]12 -3.31%
